According to PubChem BioAssay (NCATS):
Records with an inconclusive call do not appear. Values without a mark were called inactive. Calls follow the shape of the dose curve; as a rule, active = well fitted inhibition curve with a large enough effect; inconclusive = small, poorly fitted or top-dose-only effect; inactive = flat fitted curve, though single readings scatter. Where a SMILES comes first, the peptide text is derived from it. Bridges are numbered along the chain shown (N, C = ends). [ ]: non-standard residue; d: D form. hArg = N=C(N)NCCCC[C@H](N)C(=O)O; Mpa = O=C(O)CCS

Test: qHTS profiling for inhibitors of Plasmodium falciparum proliferation (AID 504749);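 also: 0% = DMSO vehicle and full inhibition = artemisinin control; nearly all actives have a fitted effect of over 60% in size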
Details: P. falciparum in erythrocytes, SYBR Green DNA, 72 h; at 28.7 µM (top of the series); parasite line A
In short: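 Quantitative HTS: compounds pinned into medium, infected erythrocytes added (0.3% parasitemia, 2.5% hematocrit), 72 h culture at 37 C under 5% CO2. Saponin/Triton lysis with SYBR Green I, overnight RT, then fluorescence read.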

SMILES	activity, negative = inhibition
NC(=O)[C@@H]1CSSCCC(=O)N[C@@H](CCCCN=C(N)N)C(=O)NCC(=O)N[C@@H](CC(=O)O)C(=O)N[C@@H](Cc2c[nH]c3ccccc23)C(=O)N2CCC[C@H]2C(=O)N1 ([Mpa][hArg]GDWPC-NH2; disulfide 1-7)	-6.16%
CCCCCCCCCCCCCCCCC(C(=O)O)C(O)(CC(=O)O)C(=O)O (centres undefined)	13.1%
COC(=O)c1cccnc1	7.8%
Cc1c(C)c2c(c(C)c1OC(=O)c1cccnc1)CC[C@@](C)(CCC[C@H](C)CCC[C@H](C)CCCC(C)C)O2	-3.82%
NC(=O)c1ccc([N+](=O)[O-])cc1Cl	-8.53%
COc1ccc(C(=O)NCc2ccc(OCCN(C)C)cc2)cc1OC	-0.299%
CC(=O)Nc1ccccc1	1.91%
O=C(O)CCC(=O)O	10.3%
CC[N+](CC)(CC(=O)Nc1c(C)cccc1C)Cc1ccccc1	15.1%
NC(=O)CC[C@@H](N)C(=O)O	3.38%
O=C(O)CNC(=O)c1ccccc1I	6.37%
O=C(/C=C/c1ccccc1)OCc1ccccc1	4.66%
CCCCOC(=O)c1ccc(N)cc1	5.58%
CC(C)C[C@@H](N)C(=O)O	7.68%
O=C(OOC(=O)c1ccccc1)c1ccccc1	-10.4%
COc1ccccc1OC(=O)Oc1ccccc1OC	-1.25%

SMILES	activity, negative = inhibition
C[C@@H]1O[C@@H](OC[C@H]2O[C@@H](Oc3c(-c4ccc(O)c(O)c4)oc4cc(O)cc(O)c4c3=O)[C@H](O)[C@@H](O)[C@@H]2O)[C@H](O)[C@H](O)[C@H]1O	3.3%
CCCCCCCCCCCCCCCCCCO	2.93%
CC1CCN(CCCC(=O)c2ccc(F)cc2)CC1	12.5%
O=C(O)CCCc1ccccc1	3.34%
CC(C(=O)O)c1ccc2c(c1)Cc1cccnc1O2 (centres undefined)	5.68%
NS(=O)(=O)c1cc(-c2nn[nH]n2)c(NCc2cccs2)cc1Cl	0.998%
CCOc1cc(NC(C)=O)ccc1C(=O)OC	4.89%
Cc1c(N(C)C)c(=O)n(-c2ccccc2)n1C	13.7%
O=C(Cn1ccnc1[N+](=O)[O-])NCc1ccccc1	12.6%
COc1ccccc1Oc1c(NS(=O)(=O)c2ccc(C(C)(C)C)cc2)nc(-c2ncccn2)nc1OCCO	-4.92%
O=S1(=O)OC(c2ccc(O)cc2)(c2ccc(O)cc2)c2ccccc21	-0.266%
CC1CC(OC(=O)c2ccccc2O)CC(C)(C)C1 (centres undefined)	-5.75%
Cc1cc(C)nc(NS(=O)(=O)c2ccc(N)cc2)n1	7.93%
C[C@@H](N)C(=O)O	26.2%
Cc1cc(O)cc(C)c1Cl	-2.51%
CC(=O)NCc1c(I)c(NC(C)=O)c(I)c(C(=O)O)c1I	10.9%

Same assay, conditions: P. falciparum in erythrocytes, SYBR Green DNA, 72 h; at 28.7 µM (top of the series); parasite line B

SMILES	activity, negative = inhibition
NC(=O)[C@@H]1CSSCCC(=O)N[C@@H](CCCCN=C(N)N)C(=O)NCC(=O)N[C@@H](CC(=O)O)C(=O)N[C@@H](Cc2c[nH]c3ccccc23)C(=O)N2CCC[C@H]2C(=O)N1 ([Mpa][hArg]GDWPC-NH2; disulfide 1-7)	11.6%
CCCCCCCCCCCCCCCCC(C(=O)O)C(O)(CC(=O)O)C(=O)O (centres undefined)	1.49%
COC(=O)c1cccnc1	16.6%
Cc1c(C)c2c(c(C)c1OC(=O)c1cccnc1)CC[C@@](C)(CCC[C@H](C)CCC[C@H](C)CCCC(C)C)O2	-2.45%
NC(=O)c1ccc([N+](=O)[O-])cc1Cl	6.47%
COc1ccc(C(=O)NCc2ccc(OCCN(C)C)cc2)cc1OC	-0.981%
CC(=O)Nc1ccccc1	-0.613%
O=C(O)CCC(=O)O	13.7%
CC[N+](CC)(CC(=O)Nc1c(C)cccc1C)Cc1ccccc1	8.11%
NC(=O)CC[C@@H](N)C(=O)O	6.23%
O=C(O)CNC(=O)c1ccccc1I	11.3%
O=C(/C=C/c1ccccc1)OCc1ccccc1	-29.4%
CCCCOC(=O)c1ccc(N)cc1	10.8%
CC(C)C[C@@H](N)C(=O)O	22.5%
O=C(OOC(=O)c1ccccc1)c1ccccc1	7.71%
COc1ccccc1OC(=O)Oc1ccccc1OC	5.57%

SMILES	activity, negative = inhibition
C[C@@H]1O[C@@H](OC[C@H]2O[C@@H](Oc3c(-c4ccc(O)c(O)c4)oc4cc(O)cc(O)c4c3=O)[C@H](O)[C@@H](O)[C@@H]2O)[C@H](O)[C@H](O)[C@H]1O	8.33%
CCCCCCCCCCCCCCCCCCO	2.31%
CC1CCN(CCCC(=O)c2ccc(F)cc2)CC1	9.34%
O=C(O)CCCc1ccccc1	-0.114%
CC(C(=O)O)c1ccc2c(c1)Cc1cccnc1O2 (centres undefined)	-1.86%
NS(=O)(=O)c1cc(-c2nn[nH]n2)c(NCc2cccs2)cc1Cl	13.7%
CCOc1cc(NC(C)=O)ccc1C(=O)OC	12.8%
Cc1c(N(C)C)c(=O)n(-c2ccccc2)n1C	18.1%
O=C(Cn1ccnc1[N+](=O)[O-])NCc1ccccc1	10.2%
COc1ccccc1Oc1c(NS(=O)(=O)c2ccc(C(C)(C)C)cc2)nc(-c2ncccn2)nc1OCCO	-14.6%
O=S1(=O)OC(c2ccc(O)cc2)(c2ccc(O)cc2)c2ccccc21	7%
CC1CC(OC(=O)c2ccccc2O)CC(C)(C)C1 (centres undefined)	14.6%
Cc1cc(C)nc(NS(=O)(=O)c2ccc(N)cc2)n1	10.9%
C[C@@H](N)C(=O)O	15.6%
Cc1cc(O)cc(C)c1Cl	-4.56%
CC(=O)NCc1c(I)c(NC(C)=O)c(I)c(C(=O)O)c1I	6.96%
